Test results taken from the supplement of paper PMC12632987.
In all, about 4,500 sequences were measured (“median log2 fold change of GCK-ALFA target abundance (FLAG IP / Myc IP barcode read proportion)”: median about 0.078, lowest 2% from about -0.6 on). Many of the other results were omitted from the sample, so the lowest values are more common in it than they were.

B1: GBRAP_35_5618 (protein)
chain: MSDEELTDMLVDLIEDATAAVPDVSVETLAAIAASLSRAVRSLAEELAGNAENLRRLADAVEALRDAIERHHGDDPLAQETIAALTATAEEIRARAAASE
B2: GBRAP_160_4664 (protein)
chain: SEEIEKLLEEIRELLLETLDWTKDLDPASREALLRAAVGDVLQLLFENPLVTDEVEDYAEEVLEEMREYVLANPDLTDEEREALVDEVVDKIREKILEES
B3: GBRAP_11_2937 (protein)
chain: EKEKLKKAQELAKEAQELLKKIQKAGKLDEELLKKAQELLKKAAELAKELGLEEEQKDLELAQELLEEVQKAGKLDETKVAAAQALVFDVAHELEEKLEE
B4: GBRAP_52_6133 (protein)
chain: MREELREKVLELLELVKAGKLEEAKKRLLKIAKELSDEELREFAREFAEVVRELPPEDLDAAAELLELAEEALEEAGRPEELISLLIGEGARALYEVEQR
B5: GBRAP_11_2673 (protein)
chain: MKEKLLEAAELAEKAAKLVEELIKEGVDNEELLKELKKLLEELKKLAKEYLSKALQKDVEVAEELFKELLEDEENRLEYAEQLLAALRVLEGNLLLEADE
B6: GBRAP_52_6314 (protein)
chain: MSERMEELARRLLELMLAGDEEGARALIRELVKTLSEEELLLLAEELARLAKTLDAEGLDALARLLELIEDEMEEEGVDERIIAEIRGIIITAIYEAEQR
B7: GBRAP_53_6413 (protein)
chain: AEAEIAALRAEVKATARAAAAADEATLAALVAEIGALLAALKAAGMPDEELTALAEEVARTLRAAGAPDSALVALAGHLAALGLEEATAAVAEEAVEELE
B8: GBRAP_35_5549 (protein)
chain: DSDREIAEMLVDTIEDIVEALPDVSEEDKIALAKAAIRLARDLVELKPKDEELIKRAIEALERIKEILEESDLPEEDKEELIEEIEELIEELKKLLEENK
B9: GBRAP_35_5548 (protein)
chain: DSDEETAEMLVDTIEDIVEALPDVSEEDRVALAEAALRLARDLVELQPKNKELIKRAIEALERIKEIIEESDLPEEVRERLVREIEELIEELKKILEENE
B10: GBRAP_122_2955 (protein)
chain: SKEEEVERLVEETVEAAKKGDFAATILEALKEAAERFDAESLIRLAERLAERARELGKEAEAALAFATAAQWLLEERPELAEAADRLLELADELLDLLEE
B11: GBRAP_166_4966 (protein)
chain: MEEEIKEEFKKYLEELKEKMKKANEEEKLELLAEAAEKLREAKEAGVSRETLRELIRYLIELAKEVGLTDSQVYGALSILADLDEEEIDILEEEIAEVRA
B12: GBRAP_166_4889 (protein)
chain: STEEAIREIERLAEEAIANIAALTPEELLAVFIEMVEIVERAGATPELRAALAEAAARIVAAAVAAGRDWDEVESLALAAVGDDEELLDAVEATLAALRA
B13: GBRAP_74_6553 (protein)
chain: SAALKKEIDAAAKAGDADKLIKLARKAVKEGDIDVAVHALGQLAKLAVKKAKAGDYDELDKLIDAIVEILEKVPDEALTDETWKAIAAAIKAAIEAEKAR
B14: GBRAP_160_4776 (protein)
chain: SEKEEKLKKKIKEAKEEILESIDTLSPEETLTVAIGETGDIIMEAEELEFDNEELLDSIDEIMDELIEELEKNKNASPEEKKKIVEEKFEKLLKELEKLT
B15: GBRAP_160_4428 (protein)
chain: SEKLKKAKEKIEEIIEETVEMMKGQSAEERQVLVRVARGEIILELEELGLLTDEVDEVIDEEFDEIVEYIAENPDISDEELRELLEEAREKILKELEKVS
B16: GBRAP_14_3860 (protein)
chain: VEALVKAVERTAESTKELIAEIAPEHAEEIKAKVEELAKEIIEKIKKENLNIEEVEELVDEAAEKLGAYMREKGYLSDTEIAAFKAHLLSEFLLELEEIE
B17: GBRAP_160_4725 (protein)
chain: EEEIKEFVEEFREEFLETLELTKDESKENAKALFRGTAGEILQDAFENPFLTDEQEDVVAEILDELVEELEKNFDASLEEKKEIVEEKMEELLEKLLELS
B18: GBRAP_128_3486 (protein)
chain: STEEVVAKTKELMEKIKNSSLEEVEEIARELVELLGQADPESREAATEVILEKLKELSAEKLEILADVLRERQPELDPFGAEQAAEIQVEALNEAEEKEE
B19: GBRAP_52_6312 (protein)
chain: MHERMRELAEELLELMLAGDREGARALAREIVATLSEEELLLLAEELAELAEELDEEELEKAAELLFILEDEMEAAGVDERVIAEMLGIIITAIYKAEQK
B20: GBRAP_52_6313 (protein)
chain: MREEMRAQAEELLALMLAGDRDGARALAEELVATLSEEELLLLAEELAKLSETLNAEELDKAMELLEILEDVMEEAGVDERVIAEIRGIVITAIYKAEQK
B21: GBRAP_96_7095 (protein)
chain: MLEEAKKLVKELIKALDTDPEKAEELAKKLLEFPVEVVTEALVEVVKKPEDAAKIAKLLLKLGDEKAEEVLLEAAEKAPGDISKAIIDAMEAYEKEQEAA
B22: GBRAP_128_3565 (protein)
chain: STAELVAEARALLAAIKAADAEEARALAERLADLIAAASPEARAAIVETILARLPELTAEQLDILADVFAARRATADPAVAEALAEIQVEALNVREEKEE
B23: GBRAP_14_3799 (protein)
chain: MEEREKAIEEITEETLEILEEILADAPEEVRERVLELVEEARERIIKEKLSPDEIAELEDELLEEVAKILADAPPEVRAQVLAAISVGMGEIILEVEELE
B24: GBRAP_160_4163 (protein)
chain: MEEAEELIKEVEEETKEAIELIEGESIEQRKVIIAGHFGVIIMTLFESDVVSDEVVDFAVELRDELVKWIDENPDASLEEIKKKIKEAEKKIKEKIKKDA
B25: GBRAP_35_5613 (protein)
chain: EDVQLAVDSFVDMAEAIIELIPEIDDETLAALAQSLIKFAKSLLKEEKNNKEALEKIKEAMEKLLEALKKYRSDNPLIQKVAKEVQEVIKEAEKAIKEVK
B26: GBRAP_52_5915 (protein)
chain: MSAELEAKLDEMLAAVKAGKLEEARAIAREIVESLDDEELRELVELFAERVRAAPLEDLPAWWRLAEILAEELEEAGKDEVLADDLLNRTAAAIYEKLQA
B27: GBRAP_160_4375 (protein)
chain: SEELKELIKEIEELKKEFEELAKDLSPEEVKILAKGVLSEIAALVFENEAVSEETKDKIMEIIDKALEELDKLKDASPEEIVAVTTEAVNEIIELIKKEI
B28: GBRAP_14_3854 (protein)
chain: MEKLIAAVKKTAEAAIEFAKELLPEHAEEVGKKIKELAEKIIEKIKKENLNKEEVAELIRKMAEELGKFIKEKGYASDEEIAAFKAFIENEALLELEKVE
B29: GBRAP_52_5907 (protein)
chain: MKEELEKILNEIIEAVKAGKLEEARKIARELAEKYDDETLEEFIELFAEMVLEAPEEDLPYYWKAAEILAEEFEREGKDEVLADLLLSRTAAAIYEKLQR

Biological target: GABARAP, O95166
Assay: median log2 fold change of GCK-ALFA target abundance (FLAG IP / Myc IP barcode read proportion) (log2 ratio); each designed protein is fused to an ALFA-tag nanobody in HEK293 cells to bring the named protein to FLAG-tagged glucokinase (GCK); Myc marks an untargeted standard; higher = target protein stabilised (more abundant)
Settings: target protein: 3xFLAG-MCP-GCK-ALFA reporter; HEK293 landing pad (RPLP)
Summary of the method: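 HEK293 landing-pad cells received a recombined binder library fused to the ALFA nanobody and were induced with 2 μg mL^−1 doxycycline, then transfected with a plasmid encoding a FLAG-tagged target and a Myc-tagged standard. Lysates were collected after 48 h for anti-FLAG and anti-Myc immunoprecipitation, and the circular RNA barcodes were reverse transcribed, amplified and sequenced. Target abundance for each binder is the median log2 ratio of FLAG to Myc barcode read proportions. Barcodes had to reach a proportion of at least 10^−7 in both replicates, each binder needed at least 3 barcodes per replicate, a pseudocount of 10^−6 was applied, and the two replicates were pooled.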

Sequence of GABARAP, O95166 (O95166 whole entry, the tested form may be a part): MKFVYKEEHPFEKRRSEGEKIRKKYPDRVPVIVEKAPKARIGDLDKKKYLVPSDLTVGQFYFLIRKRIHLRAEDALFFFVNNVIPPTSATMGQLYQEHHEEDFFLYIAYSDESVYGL

Binder	median log2 fold change
B1	-1.48
B2	-0.406
B3	0.139
B4	0.086
B5	0.0764
B6	-0.236
B7	0.295
B8	-0.761
B9	-0.485
B10	-0.119
B11	-0.12
B12	0.108
B13	-0.699
B14	0.018
B15	0.0554
B16	0.302
B17	0.0697
B18	0.224
B19	-0.795
B20	-0.0291
B21	0.344
B22	0.318
B23	-0.611
B24	0.215
B25	-0.07
B26	-0.669
B27	0.194
B28	0.381
B29	-0.881
